Results: PubChem BioAssay AID1159580 (chemical genetic matrix, 2015)
In all, about 5,500 compounds went through this assay and about 2,000 (36%) were called active. Not shown: some 18% with an inconclusive outcome. Rule as the data show it: active = normalized growth mostly below about 0.91 (no sharp cut-off); inconclusive = no clear call, values can overlap the other calls; inactive = mostly above about 0.92. Some of the results follow.

Assay: chemical genetic growth profiling, strain panel (AID 1159580);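 also: tested at 20 µM; growth read once vehicle control cultures reached saturation at 30 °C; 1 = growth at the plate median or of vehicle wells; lower values mean less growth of the strain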
Settings: growth OD

Measured: normalized growth

c1ccc(CC2=NCCN2)cc1
inactive: S. cerevisiae deletion strains, locus YJR075W, strain HOC1, active compounds read low 1 | S. cerevisiae deletion strains, locus YKL160W, strain elf1, active compounds read low 1.03 | S. cerevisiae deletion strains, locus YKL190W, strain CNB1, active compounds read low 0.998 | S. cerevisiae deletion strains, locus YKR001C, strain vps1, active compounds read low 0.913 | S. cerevisiae deletion strains, locus YKR026C, strain gcn3, active compounds read low 1.03 | S. cerevisiae deletion strains, locus YKR091W, strain srl3, active compounds read low 1.01 | S. cerevisiae deletion strains, locus YLL001W, strain dnm1, active compounds read low 1.01 | S. cerevisiae deletion strains, locus YLL026W, active compounds read low 1.02 | S. cerevisiae deletion strains, locus YLL041C, strain sdh2, active compounds read low 1.01 | S. cerevisiae deletion strains, locus YLR027C, strain aat2, active compounds read low 1.02 | S. cerevisiae deletion strains, locus YLR039C, strain RIC1, active compounds read low 0.931 | S. cerevisiae deletion strains, locus YLR058C, strain SHM2, active compounds read low 0.984 | S. cerevisiae deletion strains, locus YLR113W, strain HOG1, active compounds read low 0.957 | S. cerevisiae deletion strains, locus YLR221C, strain rsa3, active compounds read low 0.997 | S. cerevisiae deletion strains, locus YLR258W, strain gsy2, active compounds read low 1.01 | S. cerevisiae deletion strains, locus YLR262C, strain YPT6 (second series), active compounds read low 1.03 | S. cerevisiae deletion strains, locus YLR262C, strain YPT6, active compounds read low 0.927 | S. cerevisiae deletion strains, locus YLR268W, strain sec22, active compounds read low 0.905 | S. cerevisiae deletion strains, locus YLR320W, strain mms22, active compounds read low 0.989 | S. cerevisiae deletion strains, locus YLR330W, strain CHS5, active compounds read low 0.97 | S. cerevisiae deletion strains, locus YLR342W, strain FKS1 (second series), active compounds read low 1.01 | S. cerevisiae deletion strains, locus YLR342W, strain FKS1, active compounds read low 1.03 | S. cerevisiae deletion strains, locus YLR357W, strain rsc2, active compounds read low 1.03 | S. cerevisiae deletion strains, locus YLR370C, strain arc18, active compounds read low 1.01 | S. cerevisiae deletion strains, locus YLR371W, strain rom2, active compounds read low 0.909 | S. cerevisiae deletion strains, locus YLR384C, strain iki3, active compounds read low 1.03 | S. cerevisiae deletion strains, locus YLR418C, strain cdc73, active compounds read low 1.01 | S. cerevisiae deletion strains, locus YML016C, strain PPZ1, active compounds read low 1.01 | S. cerevisiae deletion strains, locus YML032C, strain rad52, active compounds read low 0.915 | S. cerevisiae deletion strains, locus YML120C, strain ndi1, active compounds read low 1.01 | S. cerevisiae deletion strains, locus YMR058W, strain fet3, active compounds read low 1.03 | S. cerevisiae deletion strains, locus YMR125W, strain sto1, active compounds read low 1.01 | S. cerevisiae deletion strains, locus YMR129W, active compounds read low 1.02 | S. cerevisiae deletion strains, locus YMR205C, strain PFK2, active compounds read low 1 | S. cerevisiae deletion strains, locus YMR223W, strain ubp8, active compounds read low 0.916 | S. cerevisiae deletion strains, locus YMR231W, strain pep5, active compounds read low 1.01 | S. cerevisiae deletion strains, locus YMR263W, strain SAP30, active compounds read low 0.978 | S. cerevisiae deletion strains, locus YMR307W, strain GAS1, active compounds read low 1.03 | S. cerevisiae deletion strains, locus YNL067W, strain RPL9B, active compounds read low 0.957 | S. cerevisiae deletion strains, locus YNL071W, strain lat1, active compounds read low 1.03 | S. cerevisiae deletion strains, locus YNL128W, strain TEP1, active compounds read low 1.01 | S. cerevisiae deletion strains, locus YNL153C, strain GIM3, active compounds read low 0.987 | S. cerevisiae deletion strains, locus YNL183C, strain NPR1, active compounds read low 0.943 | S. cerevisiae deletion strains, locus YNL209W, strain ssb2, active compounds read low 1.02 | S. cerevisiae deletion strains, locus YNL233W, strain BNI4, active compounds read low 0.98 | S. cerevisiae deletion strains, locus YNL248C, strain rpa49, active compounds read low 1.05 | S. cerevisiae deletion strains, locus YNL322C, strain KRE1 (second series), active compounds read low 1.01 | S. cerevisiae deletion strains, locus YNL322C, strain KRE1, active compounds read low 0.987 | S. cerevisiae deletion strains, locus YNR049C, strain mso1, active compounds read low 0.996 | S. cerevisiae deletion strains, locus YOL006C, strain TOP1, active compounds read low 1.09 | S. cerevisiae deletion strains, locus YOL012C, strain htz1 1.4 | S. cerevisiae deletion strains, locus YOR001W, strain rrp6, active compounds read low 1 | S. cerevisiae deletion strains, locus YOR061W, strain CKA2, active compounds read low 0.986 | S. cerevisiae deletion strains, locus YOR069W, strain VPS5, active compounds read low 0.968 | S. cerevisiae deletion strains, locus YOR070C, strain gyp1, active compounds read low 0.998 | S. cerevisiae deletion strains, locus YOR080W, strain dia2, active compounds read low 1.02 | S. cerevisiae deletion strains, locus YOR083W, strain WHI5, active compounds read low 0.976 | S. cerevisiae deletion strains, locus YOR106W, strain vam3, active compounds read low 1.03 | S. cerevisiae deletion strains, locus YOR136W, strain idh2, active compounds read low 0.937 | S. cerevisiae deletion strains, locus YOR184W, strain ser1, active compounds read low 0.899 | S. cerevisiae deletion strains, locus YOR231W, strain MKK1, active compounds read low 0.976 | S. cerevisiae deletion strains, locus YOR265W, strain rbl2, active compounds read low 0.99 | S. cerevisiae deletion strains, locus YOR270C, strain vph1, active compounds read low 1.11 | S. cerevisiae deletion strains, locus YOR290C, strain snf2, active compounds read low 1 | S. cerevisiae deletion strains, locus YPL051W, strain arl3, active compounds read low 0.989 | S. cerevisiae deletion strains, locus YPL055C, strain LGE1, active compounds read low 0.995 | S. cerevisiae deletion strains, locus YPL078C, strain atp4, active compounds read low 1.04 | S. cerevisiae deletion strains, locus YPL106C, strain sse1, active compounds read low 1.02 | S. cerevisiae deletion strains, locus YPL240C, strain hsp82, active compounds read low 1.02 | S. cerevisiae deletion strains, locus YPL241C, strain CIN2, active compounds read low 0.99 | S. cerevisiae deletion strains, locus YPL256C, strain CLN2, active compounds read low 0.941 | S. cerevisiae deletion strains, strain wtn01, active compounds read low 0.917 | S. cerevisiae strains, strain wild type, active compounds read low 1
active: S. cerevisiae deletion strains, locus YKL009W, strain mrt4, active compounds read low 0.695 | S. cerevisiae deletion strains, locus YKL068W, active compounds read low 0.837 | S. cerevisiae deletion strains, locus YKL085W, strain MDH1 (second series), active compounds read low 0.836 | S. cerevisiae deletion strains, locus YKL085W, strain MDH1, active compounds read low 0.836 | S. cerevisiae deletion strains, locus YLR102C, strain apc9, active compounds read low 0.897 | S. cerevisiae deletion strains, locus YML124C, strain tub3, active compounds read low 0.904 | S. cerevisiae deletion strains, locus YMR078C, strain ctf18, active compounds read low 0.907 | S. cerevisiae deletion strains, locus YNL250W, strain rad50, active compounds read low 0.822 | S. cerevisiae deletion strains, locus YNL271C, strain bni1, active compounds read low 0.837 | S. cerevisiae deletion strains, locus YNL298W, strain CLA4, active compounds read low 0.79 | S. cerevisiae deletion strains, locus YNL307C, strain MCK1, active compounds read low 0.877 | S. cerevisiae deletion strains, locus YNR052C, strain pop2, active compounds read low 0.911 | S. cerevisiae deletion strains, locus YOL147C, strain pex11, active compounds read low 0.915 | S. cerevisiae deletion strains, locus YOR144C, strain elg1, active compounds read low 0.917 | S. cerevisiae deletion strains, locus YOR316C, strain cot1, active compounds read low 0.919 | S. cerevisiae deletion strains, locus YPR119W, strain clb2, active compounds read low 0.896 | S. cerevisiae deletion strains, locus YPR141C, strain kar3, active compounds read low 0.767 | S. cerevisiae deletion strains, locus YPR163C, strain tif3, active compounds read low 0.885 | S. cerevisiae deletion strains, locus YPR167C, strain met16, active compounds read low 0.906
